Rows were chosen to be rich in hits. Some 2% of all compounds tested hit in one or more screens of this group.
NOD2-RIPK2 inh: inhibitors of human NOD2-RIPK2 interaction; O43353; CHO BLA complementation NOD2-RIPK2, CCF4 ratio; inhibition, % at 4.98 µM; actives 0.38% (n = 360,000); AID 624267; in the data active = inhibition above about 21%;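 also: 0% = vehicle only and 100% = reference blocker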
ABHD5-PLIN5 inh: blocks binding of human ABHD5 to perilipin-5; Split G. princeps luciferase complementation, luminescence, 4 h; actives 0.78% (n = 360,000); inhibition, % at 4 µM;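 active = inhibition above the mean inhibition across every tested compound plus 3 SD, cut at about 22% in these data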;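 also: 0% = DMSO only wells and the 100% control is not disclosed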
TLR4 MyD88 comp: TLR4-MyD88 interaction inhibition in cells; O00206+Q99836; actives 0.18% (n = 200,000); HeLa CL3-4 TLR4/MyD88 BLA complementation, FRET ratio; inhibition, % at 8.4 µM; in the data active = inhibition above about 25%;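 also: 0% = vehicle and 100% = reference inhibitor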
Exocytosis inh: blocks lytic granule exocytosis; TALL-104 LAMP-1 surface exposure, flow cytometry; cells stimulated with thapsigargin and PMA; inhibition, % at 10 µM; actives 0.66% (n = 360,000);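 active = inhibition above about 55%, limit read from the data; inconclusive = no clear call, values can overlap the other calls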
Beta2AR agonist: activates human beta-2 adrenergic receptor causing internalization; P07550; Am2.2-beta2AR cells, FAP receptor internalization, flow cytometry; response, % (concentration not given with the values); actives 0.43% (n = 340,000);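 active = response above a set limit, near 3 SD of response in nonfluorescent compounds, cut at about 42% in these data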
TLR9-MyD88 block: inhibitors of human TLR9-MyD88 binding | AID 504734 | actives 0.21% (n = 340,000) | inhibition, % at 4.98 µM | CHO BLA complementation TLR9-MyD88, CCF4 FRET ratio | Q9NR96+Q99836;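 active = inhibition above the mean over all tested compounds plus 3 SD, cut at about 21% in these data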;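 also: 0% = DMSO only wells and 100% = clavulanate BLA inhibitor control wells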
Exocytosis CP01: blocks lytic granule exocytosis; shares compounds with Exocytosis inh; inhibition, % at 10 µM; TALL-104 cells, LAMP-1 externalization, flow cytometry; stimulated with PMA plus thapsigargin; actives 11% (n = 1,500); in the data active = inhibition above about 60%;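 also: 0% = stimulated vehicle wells and 100% = unstimulated wells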
Numbers without * were called inactive; ? = inconclusive; / = not tested or not shown.

SMILES | NOD2-RIPK2 inh | ABHD5-PLIN5 inh | TLR4 MyD88 comp | Exocytosis inh | Beta2AR agonist | TLR9-MyD88 block | Exocytosis CP01
CCN(CC)C(=O)C1CCCN(Cc2cccc(Oc3ccccc3)c2)C1 (configuration not stated) | -1 | -1 | / | 68* | -15 | -6 | -13
CC(C)CC1NC(=O)c2cccnc2-n2c1nc1cc(F)ccc1c2=O (configuration not stated) | 8 | 1 | / | 4 | / | 7 | /
CC(=O)c1cccc(S(=O)(=O)N2CCN(CCOc3ccccc3)CC2)c1 | 0 | 0 | / | 5 | -1 | -1 | /
COc1ccc(C(C)=O)cc1CN(c1ccccc1OC)S(=O)(=O)c1cccs1 | 0 | 0 | / | 92* | -20 | -2 | -6
O=C(O)CCCN1C(=O)/C(=C\c2ccco2)SC1=S | 1 | 0 | 3 | -1 | 10 | -7 | /
CC(CCN1CCN(c2ccc(F)cc2)CC1)c1ccccc1 (configuration not stated) | -36 | -10 | / | 57* | -1 | -8 | -12
CCS(=O)(=O)N1CCC2(CC1)OCCN2S(=O)(=O)c1ccccc1 | 10 | -5 | / | 1 | / | -2 | /
COc1ccc(COc2ccc3c(C)cc(=O)oc3c2)cc1 | 7 | 7 | / | 75* | 2 | -2 | -4
O=C(NC1CCCC1)c1ccc2c(c1)N(Cc1ccccc1)CCS2 | -7 | -1 | / | 70* | 1 | 9 | -5
Nc1nc2ccccc2cc1C(=O)NCCCCc1ccccc1 | -7 | 4 | / | -6 | / | / | /
O=C(NCCN1CCC(n2c(=O)[nH]c3ccccc32)CC1)C(c1ccccc1)c1ccccc1 | -6 | 2 | / | 13 | / | / | /
COCCn1c(SC(C)C(=O)NCC2CCCO2)nc2scc(-c3ccc(F)cc3)c2c1=O (configuration not stated) | -10 | -7 | / | 1 | -3 | -7 | /
O=C(c1ccccc1)c1coc2c1C(=O)c1ccccc1C2=O | 2 | -5 | -19 | 14 | -3 | -2 | /
CC(=O)NC(c1cccs1)c1cc(Cl)c2ccccc2c1O (configuration not stated) | -5 | -3 | / | 73* | 21 | 4 | -12
CN1CCN(C2CN(Cc3cn(Cc4ccccc4)nn3)S(=O)(=O)C2)CC1 (configuration not stated) | -3 | -3 | / | -5 | / | / | /
O=C1CC[C@@H](C(=O)N2CSC[C@@H]2C(=O)Nc2cccc(C(F)(F)F)c2)N1 | -5 | 1 | / | -6 | / | -1 | /
COc1ccc(CN(C)CC(O)COc2ccc(-c3ccccc3)cc2)cc1OC (configuration not stated) | -1 | 2 | / | 63* | 4 | -3 | -9
CN(C)c1ccc(C(C(=O)NCC2CCCO2)N(C(=O)c2snc(C(N)=O)c2N)c2ccc3c(c2)OCO3)cc1 (configuration not stated) | -11 | -5 | / | 72* | 1 | -1 | -6
COc1ccc(C(CNC(=O)CSc2ccccc2C)N(C)C)cc1 (configuration not stated) | -3 | -3 | / | 29 | -2 | -4 | /
Cc1onc(-c2c(F)cccc2Cl)c1C(=O)Nc1sc2c(c1C(N)=O)CCC2 | -9 | 0 | -6 | 56* | -10 | 0 | 7
CCOC(=O)c1ccc(NC(=O)Nc2nncs2)cc1 | 19 | -3 | / | 16 | / | 9 | /
CCC1=C(NCc2ccccc2)COC1=O | -4 | -1 | / | 3 | / | 7 | /
CCOC(=O)c1cc2c(c(CCO)n1)[C@@H](CCO)N(S(=O)(=O)C(C)(C)C)C2 | 3 | 0 | / | 0 | -5 | -2 | /
C/C=C/c1ccc(OCC(=O)Nc2cc(S(=O)(=O)N3CCOCC3)ccc2N2CCCC2)c(OC)c1 | 0 | -3 | / | -2 | 6 | -1 | /
COC(=O)c1ccc(NCc2c(O)ccc(O)c2Br)cc1Cl | -7 | -4 | / | 98* | 20 | -7 | 80*
COc1ccc(C(CCNCc2ccc(N(C)C)cc2)C(C)C)cc1 (configuration not stated) | -3 | 3 | / | 69* | 27 | -1 | -13
C#CCNC(=O)C1=C[C@H](c2coc3ccccc3c2=O)C[C@H](OCc2ccc(CO)cc2)O1 | -2 | 9 | 8 | -4 | -8 | 6 | /
CCCn1nc2cc(C(=O)NCCCCc3ccccc3)ccc2c1OCC | 0 | -3 | -8 | 87* | 0 | -1 | -13
O=C(CCCc1ccccc1)Nc1ccnn1C1CCN(Cc2ccccc2)CC1 | 3 | 9 | / | 64* | 2 | -5 | -5
